In the library only some 2.9% were active in any assay of this set; here they are far more common.
GLP-1R inv ag: acts as inverse agonist at human GLP-1 receptor | P43220 | HEK293 GLP-1R CRE-luciferase, luminescence, 24 h; GLP-1R form is constitutively active | Potency, µM (series often up to 38.3 µM), for inactives: at the highest dose activity change, negative = inhibition, usual class: inhibitors | 410,000 tested, 1.6% active | AID 624417; further: potency means the concentration at half of the fitted maximal effect; on the % scale 0 is the no-effect control and ±100 the full control effect; nearly all actives have a fitted effect of over 55% in size
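GLP-1R inverse agonism mode: basal reporter luminescence in engineered HEK293 cells measured after one day of compound exposure at 37 deg C, with a 12 min room-temperature detection step.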
ClpP mod: qHTS Assay for Activators of ClpP; Potency, µM (titrated, usually from 57.5 µM), for inactives: at the highest dose activity change, negative = active; 340,000 tested, 1.9% active; purified B. subtilis ClpP, FRET peptide cleavage, 20 min; ATP-dependent Clp protease proteolytic subunit (Bacillus subtilis (strain 168)), P80244; active means well fitted falling curve with a large enough effect; inconclusive means small, poorly fitted or top-dose-only effect; inactive means no such curve, though single readings can be large or run the other way; further: potency means the concentration at half of the fitted maximal effect; the source files actives as falling curves though it sought activators and does not explain the sign; nearly all actives have a fitted effect of over 65% in size
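Purified B. subtilis ClpP, 10 microg/mL final in Tris/HCl pH8 with KCl, BSA, glycerol and Tween-20, cleaved an Abz/nitrotyrosine-quenched decapeptide. Fluorescence (ex 320, em 430) was read at 0 and 20 min at room temperature. Delta was normalized to 5.8 microM ADEP and DMSO/no-enzyme controls.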
LDHA block: LDHA (human) enzyme inhibition; P00338; purified LDHA, NADH/diaphorase-resazurin fluorescence; stronger effect = lower value; activity change, % (values are at about 110 or 230 µM); 480,000 tested, 0.15% active; AID 1347041; in the data active means activity change below about -30%; inconclusive means mostly about -25% to -30%;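 further: plate controls were DMSO wells for no effect and wells without enzyme for full effect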
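Remaining NADH was detected by diaphorase (0.133 mg/mL) converting 37 µM resazurin to fluorescent resorufin, read at 0 and 20 minutes. The preceding 5-minute room-temperature reaction used 2 nM LDHA, 0.2 mM sodium pyruvate and 0.06 mM NADH at pH 7.4.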
GLP1R ag: agonists of human GLP-1 receptor; HEK293 GLP-1R CRE-luciferase, luminescence, 4-6 h; cells express a hypersensitive GLP-1R form; Potency, µM (doses to about 45.6 µM), without a hit: top-dose activation, hits mostly activators; P43220; 380,000 tested, 0.007% active; further: potency means the concentration at half of the fitted maximal effect; % of control where 0% means no effect
p53 reactivator: re-activators of mutant p53 | H1299 p53-A138V BP100-luciferase reporter, luminescence, 24 h | Potency, µM (highest dose often 92.2 µM), for inactives: top-dose activity change, positive = activation, actives largely listed as activators | 320,000 tested, 0.063% active | AID 504706; further: potency means the concentration at half of the fitted maximal effect; % of control where 0% means no effect; nearly all actives have a fitted effect of over 45% in size
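H1299 (p53-null), stable ts p53-A138V + BP100-Luc; 1000 cells/well, Opti-MEM/10% FBS; cpd 4 pt, 1:5; 24 h, 37 deg C, 5% CO2; detection reagent 10 min RT; luminescence.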
HEK293 tox: cytotoxicity in counter-screen for GLP-1R inverse agonists; HEK293 cAMP-luciferase reporter cells, luminescence, 24 h; Potency, µM (doses to about 38.3 µM), inactives show at the highest dose activity change, negative = inhibition, most hits filed as inhibitors; 410,000 tested, 0.13% active; AID 624418;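 further: loss of luciferase light is scored as toxicity; potency means the concentration at half of the fitted maximal effect; on the % scale 0 is the no-effect control and ±100 the full control effect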
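Cells in DMEM/10% Nu serum/1% pen-strep, 1536-well format. Pre-incubated 12 h, dosed with 23 nL compound, incubated a further 24 h. Luciferase detection, 12 min at room temp, luminescence.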
Numbers without * were called inactive; i = inactive; ? = inconclusive; / = no result given; [ ] = remark or other dose. Unless noted, the call rests on the fitted dose curve; in most records, active means well fitted curve in the direction sought with a large enough effect; inconclusive means small, poorly fitted or top-dose-only effect, or another doubt; inactive means no such curve, though single readings can be large; an effect the other way counts as inactive or inconclusive.

SMILES	GLP-1R inv ag	ClpP mod	LDHA block	GLP1R ag	p53 reactivator	HEK293 tox
Fc1ccc(-c2cn3cc(Br)ccc3n2)cc1F	/	/	-0.5	/	/	/
FC(F)(F)COc1nc(N2CCOCC2)nc(N(c2ccccc2)c2ccccc2)n1	?	?	-0.7	-0.4%	19.2%	8.1%
Cc1ccc2sc(N(CCCN(C)C)C(=O)c3ccc(S(=O)(=O)N4CCOCC4)cc3)nc2c1C	10µM*	-0.6%	-3.8	-5.9%	-9.1%	-15.4%
Cc1ccc(C)c(NC(=O)CSc2nc3ccccc3nc2N2CCOCC2)c1	0.4%	5.2%	-6.6	3.6%	12.1%	2.5%
COc1ccc(/C=C2\SC(=S)N(CCC(=O)Nc3ccc(O)cc3)C2=O)cc1	-4.7%	1.1%	-6.2	-5.2%	/	-23.2%
CCc1ccc2[nH]c(=O)c(CN(CCCN3CCOCC3)C(=O)Nc3cccc(Cl)c3)cc2c1	?	?	0.3	-7.6%	-21.7%	?
Cc1cc(C)nc(SCc2nc3nc(C)cc(C)n3c2Br)n1	6.6%	28.2µM*	-12.7	-0.3%	-4.1%	-4.9%
CC1CCc2nc(N)c(C#N)c(-c3cccnc3)c2C1 (configuration not stated)	0.891µM*	4.3%	5.0	-2.6%	0.9%	7.5%
O=c1c2oc3ccccc3c2n(Cc2cccc(Cl)c2)c(=O)n1Cc1ccc2c(c1)OCO2	5.8%	-26.9%	-6.4	/	/	9.8%
COc1ccccc1NC(=O)N(Cc1ccco1)Cc1cc2cccc(C)c2[nH]c1=O	11.2µM*	-4.4%	-2.4	0.7%	-12.4%	-14.4%
COc1ccc(C(=O)/C(C#N)=N/Nc2cccc([N+](=O)[O-])c2)cc1	?	0.3%	-7.3	-4.3%	1.8%	?
COc1cc(-c2nc3ccccc3s2)ccc1O	57.6%	8.91µM*	-9.7	6.4%	?	43.2%
Cc1cccc(CNC(=O)Cn2c(-c3cccs3)cc3ccccc32)c1	-24.7%	14.1µM*	-0.9	/	/	-12.7%
Cc1ccc2[nH]c(=O)c(CN(Cc3ccccc3)Cc3nnnn3Cc3ccccc3)cc2c1	/	?	2.2	/	/	/
CC(=O)C1CCC2C3CC(C)C4(O)CC(=O)CCC4(C)C3C(O)CC12C (configuration not stated)	-3.6%	-0.3%	-4.4	-7.3%	/	-0.8%
N#Cc1c(N2CCN(C(=O)c3ccco3)CC2)nc(-c2ccccc2)c2c1CCCC2	-8.9%	14.1µM*	2.0	2.3%	-17.4%	-26.0%
O=S(=O)(c1ccc(F)cc1)N1CCN(CC(O)COCc2cccs2)CC1 (configuration not stated)	-23.6%	-1.9%	-14.5	2.9%	-5.2%	11.0%
Cc1cc(C(=O)OCC(=O)c2ccccc2)c2cccc(C)c2n1	/	/	-7.4	/	/	/
COc1ccc(C(NC(C)=O)c2ccc3cccnc3c2O)c(OC)c1 (configuration not stated)	3.55µM*	-1.9%	10.7	0.4%	?	?
CN(C)c1ccc(/C=N/NC(=S)NCc2ccccc2)cc1	?	17.8µM*	2.0	6.7%	20.3%	?
CCN(CC)CCn1c(=S)[nH]c2cc3c(cc2c1=O)OCO3	3.8%	-4.9%	-3.3	-10.8%	-4.0%	-12.4%
CSc1sc(C(=O)N2CCc3ccccc32)cc1S(=O)(=O)C(C)C	-1.9%	31.6µM*	-2.3	3.7%	5.4%	-26.9%
CC(C)NC(=O)N1CC(c2ccccc2)C(c2ccc(Cl)cc2)=N1 (configuration not stated)	3.98µM*	4.3%	-0.2	15.5%	5.2%	11.6%
Cc1ccc(N(CC(=O)NCc2ccccc2)C(=O)c2csnn2)c(C)c1	-18.1%	/	-9.9	9.7%	-4.2%	4.5%
COc1cc(OC)cc(C(=O)NCC(=O)OCC(=O)c2cc(C)n(Cc3ccco3)c2C)c1	-6.8%	10µM*	-6.3	16.0%	-0.3%	-10.5%
SMILES	GLP-1R inv ag	ClpP mod	LDHA block	GLP1R ag	p53 reactivator	HEK293 tox
COCCNC(=O)c1c(N)n(-c2cccc(C)c2)c2nc3ccccc3nc12	?	-15.9%	-3.0	4.6%	0.7%	i
COCCN=C1Sc2nc3c(C)cccc3cc2CN1Cc1ccco1	8.91µM*	5.8%	-0.6	3.3%	0.0%	-2.7%
CC1CCCCN1C(=O)CSc1nc2ccccc2nc1Cc1ccc(Cl)cc1 (configuration not stated)	5.01µM*	-20.8%	6.5	/	/	0.8%
Cc1ccc(Nc2nc3c(S(=O)(=O)c4ccccc4)nnn3c3ccsc23)c(C)c1	6.7%	-1.0%	-12.4	/	/	2.1%
COc1ccccc1OCC(=O)Nc1ccc(-c2nnc(-c3ccco3)o2)cc1	5.6%[0.307 µM]	-0.7%	-5.6	-6.1%	0.8%	4.2%[0.307 µM]
Fc1ccc(C(c2nnnn2Cc2cccs2)N2CCN(c3ccccc3)CC2)cc1 (configuration not stated)	7.94µM*	-1.8%	-0.1	-7.4%	0.9%	4.1%
O=C(C[n+]1ccc(-c2cc(C(=O)Nc3cccc(C(F)(F)F)c3)c3ccccc3n2)cc1)c1cccc([N+](=O)[O-])c1	11.2µM*	/	0.4	-1.2%	-3.3%	?
CN1CCC(N(C)CC(=O)Nc2ccccc2N2CCOCC2)CC1	-6.8%	0.0%	?	-7.3%	0.6%	-25.5%
CCOc1ccc2[nH]c(=O)c(CN(Cc3ccco3)C(=O)c3ccc(Br)cc3)cc2c1	0.0%	?	-9.0	7.3%	7.1%	-2.8%
COc1ccc(/C=N/N=C/c2ccc(OC)cc2)cc1	1.7%	-1.1%	-2.9	14.0%	3.8%	-8.3%
CCOc1ccc2[nH]c(=O)c(CN(CCO)C(=O)CC)cc2c1	3.1%	28.2µM*	-6.4	0.2%	1.2%	3.9%
NS(=O)(=O)c1cccc(NC(=O)COC(=O)CCSc2ccccc2)c1	9.8%	15.8µM*	-9.5	7.8%	-0.3%	9.9%
COc1ccc(-c2nc3ccccc3[nH]2)cc1	?	25.1µM*	-10.9	-5.1%	8.1%	13.2%
O=C(c1ccc(Cl)c(NC2=NC3CS(=O)(=O)CC3S2)c1)N1CCN(c2ccc(F)cc2)CC1 (configuration not stated)	28.7%	-1.1%	-10.4	2.0%	16.4%	22.4%
CC(OC(=O)c1cc(S(=O)(=O)N2CCOCC2)ccc1F)C(=O)NCC1CCCCC1 (configuration not stated)	-21.2%	0.5%	-9.3	8.4%	0.2%	5.9%

Screening data from PubChem BioAssay.
